# aSyn 5UTR act: Activators working through SNCA 5'UTR binding (MLPCN); alpha-synuclein 5'UTR reporter, activators screen; activity score, % (tested at 7.5 µM), hits read low; 7.1% of 300,000 active; AID 1814; in the data active = activity score below about -60%
# * = called active by the depositor. A selection follows.
SMILES,aSyn 5UTR act
CC(=O)Nc1cccc(/C(C)=N/NC(=O)c2ccc3c(c2)OCO3)c1,-77.7*
CCCN1CN=C(Nc2nc3ccccc3o2)NC1,-112.9*
CCn1c(C)nc2cc(C(=O)NNC(=S)Nc3ccc(F)cc3)ccc21,-126.3*
O=C(Nc1ccccn1)Nc1ccccc1[N+](=O)[O-],-90.9*
CC(=O)c1ccc(NC(=O)c2noc3c2CCCCC3)cc1,-87.4*
Cc1ccc(-n2ncc(Cl)c2C(=O)NCc2ccccc2)cc1,-83.1*
O=C(Nc1nc2c(s1)CCCC2)c1cccnc1,-163.9*
Cc1cccc(-n2cc(-c3ccc([N+](=O)[O-])cc3)[nH]c2=S)c1,-80.2*
O=C(Nc1nncs1)c1ccc2c(c1)OCO2,-83.2*
O=C1N/C(=C/c2ccsc2)C(=O)N1c1ccccc1,-95.5*
Cc1csc(NC(=O)c2nn(C)c(C)c2[N+](=O)[O-])n1,-122.9*
Cc1ccc(C)c(NC(=S)c2ccc3ccccc3n2)c1,-288.3*
O=C(O)Cn1cc(/C=c2/sc3nc4ccccc4n3c2=O)c2ccccc21,-162.3*
CCOCCCNC(=O)c1cc2c(=O)n(CC)c3ccccc3c2s1,-79.9*
CCc1nnc(NC(=O)c2ccc(-c3ccccc3Cl)o2)s1,-160.5*
C/C(=N\N=C(N)N)c1cc(Cl)ccc1Cl,64.7
Cc1cc(C)cc(-c2nc(-c3ccncc3)no2)c1,-149.2*
O=C(Nc1ccc(N2CCOCC2)cc1)Nc1ccc2nc(-c3ccco3)c(-c3ccco3)nc2c1,112.2
Cc1ccc(NC(=O)c2ccoc2C)cc1C,-231.2*
Cc1cc(C(=O)O/N=C(\N)c2ccc(C(C)(C)C)cc2)no1,-223.3*
O=C(Nc1c(C(=O)Nc2ccc3c(c2)OCCO3)cnn1-c1ccccc1Cl)c1ccco1,-102.1*
CCOCc1nnc(NC(=O)c2cccc(OC)c2)s1,-96.3*
Cc1ccc(Cn2c(O)c(N=NC(=S)Nc3ccccc3F)c3ccccc32)cc1,71.4
c1ccc(-c2noc(COc3ccc4c(c3)OCO4)n2)cc1,-192.4*
CC(C)Cc1cc(C(=O)Nc2ccc(F)cc2F)no1,-138.6*
SMILES,aSyn 5UTR act
Cc1ccnc(SCC(=O)c2ccc(Br)cc2)c1C#N,-198.2*
COC(=O)c1ccc(/C=C/c2ccc3cccc(OC)c3n2)cc1,-96.9*
CCn1c(C)nc2cc(C(=O)NNC(=S)Nc3ccccc3Cl)ccc21,-110.0*
Cc1ccc(N=C2NC(=O)/C(=C\c3cccs3)S2)cc1C,-85.2*
S=c1[nH]nc(C2CCCCC2)n1/N=C/C(Cl)=C\c1ccccc1,-74.5*
Cc1ccc(C2=NN(S(C)(=O)=O)C(c3ccc4nccnc4c3)C2)cc1 (stereo not drawn),-127.3*
O=C(/C=C/c1cc(Br)ccc1F)Nc1cccnc1,-117.8*
Nc1ccccc1-c1nnc(SCc2ccccc2Cl)[nH]c1=O,-68.9*
CC(=O)Nc1ccc(C2CC(c3ccc(Cl)cc3)=NN2c2ccccc2)cc1 (stereo not drawn),-79.4*
COc1ccc(-c2cc3nc(C)n(N)c(=O)c3s2)cc1,115.5
CCOc1ccc(C(=O)Nc2cc(C)ccn2)cc1,65.5
FC(F)(F)c1cccc(N2Cc3ccccc3C2)c1,-71.9*
O=C(CN1C(=O)C2C3C=CC(C3)C2C1=O)Nc1ccc2c(c1)OCCO2 (stereo not drawn),-115.8*
C/C(=C\C(=O)c1ccccc1)Nc1ccc(O)cc1,-102.2*
Nc1c(C(=O)Nc2ccc(F)cc2)sc(=S)n1-c1ccccc1F,-84.1*
CC(=O)CSc1nc2ccccc2o1,-75.0*
Cc1ccc2nc(-c3ccc(S(=O)(=O)N4CCCCC4)cc3)cn2c1,-81.0*
Brc1cc(Br)c2nc(-c3cccs3)ccc2c1,-156.9*
Cc1cccc(NC(=O)c2cnn(-c3ccccc3)c2C)c1C,-128.8*
COCCNC(=O)C(=O)Nc1ccc(Br)cc1,-102.7*
O=C(c1nn2c(C(F)(F)F)cc(-c3cccs3)nc2c1Cl)N1CCCc2ccccc21,77.7
CCOc1ccc(C(=O)CSc2nnc3ccccn23)cc1,-153.9*
COc1ccc(/C=C/c2n[nH]c(=O)c(C#N)c2C)cc1,-70.7*
CCN(CC)CCNC(=O)c1cc2c(=O)n(CC)c3ccccc3c2s1,-124.6*
CCCn1c(CNc2ccccc2O)nc2ccccc21,-83.9*
SMILES,aSyn 5UTR act
CCc1cc2c(=O)n(-c3ccccc3)cnc2s1,-95.5*
Cc1cc(C(F)(F)F)c(C#N)c(SCC(=O)Nc2nc3cc(Br)ccc3s2)n1,-176.1*
FC(F)(F)c1cnc2c(-c3ccccc3)n[nH]c2c1,-129.5*
CN1CCc2nc(SCC(=O)Nc3ccc(Cl)cc3)c(C#N)cc2C1,-65.0*
COc1cccc(NC(=O)Nc2cc(C)on2)c1,-92.6*
CN(C)c1ccc(-c2nc3cc(N)ccc3o2)cc1,93.4
COc1ccc(-c2csc(Nc3cc(C)ccn3)n2)cc1OC,-235.6*
Cc1ccc(NCc2nc3ccccc3n2C)cc1,-111.3*
Cc1ccsc1CN(C)C(=O)CCc1nnc(COc2ccccc2)o1,-62.3*
Cc1cc(Cl)ccc1OCC(=O)N1C(C)CCCC1C (stereo not drawn),-62.3*
O=C1NC(=Nc2ccccc2)S/C1=C\c1cccn1-c1ccccc1,-388.2*
COc1ccc2c(=O)c3ccccc3oc2c1,-146.8*
O=C(Nc1ccc([N+](=O)[O-])cc1)Nc1nc(-c2ccc(Cl)s2)cs1,91.5
Cc1ccc(C(=O)Nc2cccc(C(=O)N3CCN(C)CC3)c2)cc1,-97.8*
COc1ccccc1-c1ccc(NC2CCCCC2)nn1,-140.2*
O=C(Nc1ccccc1F)NC1CCCCCCC1,-114.7*
Cc1cc(CNC(=O)c2ccc3nc(Cc4ccccc4F)oc3c2)nn1C,-134.6*
Cc1cccc(CSC2=NN3CCCC(=O)N=C3S2)c1,-69.2*
O=C1N=C(N2CCOCC2)S/C1=C1\C(=O)N(Cc2ccccc2)c2ccccc21,-193.0*
O=C(/C=C/c1ccc(Cl)cc1Cl)Nc1ccncc1,-279.5*
O=C(Nc1ccccc1)O/N=C/c1ccc(F)cc1,-189.4*
CC(C)(C)C(=O)Nc1sc(-c2ccccc2)cc1C(=O)O,-87.0*
CC(=O)N(C)c1nnc(-c2ccccn2)s1,-70.6*
CSc1ccc(NC(=O)Nc2cccn(Cc3ccccc3F)c2=O)cc1,-76.1*
O=C(/C=C/c1ccccc1)NCc1ccco1,-72.2*
SMILES,aSyn 5UTR act
Cc1c(CCC(=O)N2CCC[C@H]2C(=O)O)c(=O)oc2cc3oc4c(c3cc12)CCCC4,76.9
Cc1ccc(/C=C/C(=O)Nc2cccc3cccnc23)o1,-132.3*
COc1cc(C=O)ccc1Oc1nnnn1-c1ccc(C(N)=O)cc1,-67.5*
COc1ccc(/C=C/C(=O)NC(=S)N2CCN(c3ccccc3OC)CC2)cc1,-160.0*
CC1CCC(NC(=O)c2cc3c(=O)n(C)c4ccccc4c3n2C)CC1 (stereo not drawn),-97.8*
COc1ccc(Nc2ccnc(Nc3ccc(OC)cc3)n2)cc1,-119.8*
O=[N+]([O-])c1ccc(N/N=C/c2cccs2)nc1,-187.1*
O=C(Nc1ccc(CN2CCCCC2)cc1)c1ccc(Br)o1,-75.8*
CNc1nnc(-c2ccc(OC)cc2)s1,-75.3*
CCN(Cc1ccccc1)S(=O)(=O)c1ccc(C(=O)Nc2nnc(-c3ccccc3OC)o2)cc1,66.6
CCC(=NCCc1c(C)[nH]c2ccc(OC(F)(F)F)cc12)C1=C(O)CC(c2ccccc2)CC1=O (stereo not drawn),107.0
CSc1nsc(SCC(=O)Nc2ccc(OC(C)=O)cc2)n1,-123.7*
COc1ccc(/C=C2\N=C(SC)N(c3ccccc3OC)C2=O)cc1,-66.3*
